Laboratory results reported in PubChem BioAssay (EPA / NIEHS).
Active and inactive are the calls of the source. The calls were made as follows: active = hit-call score of the fitted dose curve at least 0.9, where 1 is the maximum; inactive = score below 0.9.

Key:
[1] = APR_HepG2_CellCycleArrest_1hr: Apredica 1-hour HepG2 Assay for Cell Cycle Arrest (AID 2282666); settings: high-content imaging, actives raise or lower the signal
Procedure, shortened: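 Cell cycle arrest scored from nuclear DNA content (Hoechst 33342) using high-content imaging of fixed HepG2 cells after 1 h treatment across 0.39–200 uM, in duplicate. Gain or loss fitted relative to 0.5% DMSO.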

[2] = APR_HepG2_MicrotubuleCSK_1hr: Apredica 1-hour HepG2 Assay for Microtubule CSK Stabilty (AID 2282669); settings: HepG2 microtubule cytoskeleton imaging, actives raise or lower the signal
Procedure, shortened: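 Alpha-tubulin immunofluorescence, imaged by automated high-content microscopy with Hoechst nuclear segmentation, measured cytoskeletal change after 1 h dosing of HepG2 at 0.39–200 uM in 0.5% DMSO. Activity fitted in both directions relative to DMSO.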

[3] = APR_HepG2_NuclearSize_1hr: Apredica 1-hour HepG2 Assay for Nuclear Size (AID 2282670); settings: high-content imaging, actives raise or lower the signal
Procedure, shortened: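 Nuclear size measured by high-content imaging of Hoechst 33342 nuclear stain after formaldehyde fixation; human HepG2 line exposed 1 hr to compounds at 0.39–200 uM in 0.5% DMSO, with bidirectional curve fitting relative to DMSO.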

[4] = APR_HepG2_MitoticArrest_1hr: Apredica 1-hour HepG2 Assay for Mitotic Arrest (AID 2282672); settings: high-content imaging, actives raise or lower the signal
Procedure, shortened: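 Ten-point concentration series (0.39 to 200 uM, duplicates, 0.5% v/v DMSO) applied to human HepG2 liver cells for 1 hr. High-content imaging of phospho-histone H3 and Hoechst-stained nuclei after fixation and permeabilization; DMSO-normalised bidirectional fit.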

[5] = APR_HepG2_P-H2AX_1hr: Apredica 1-hour HepG2 Assay for H2AX Phosphorylation (AID 2282673); settings: high-content imaging, actives raise or lower the signal
Procedure, shortened: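 Phospho-H2A.x immunofluorescence (1:200, FITC secondary) plus Hoechst nuclear stain, quantified by high-content imaging in HepG2 after 1 hr compound exposure. Ten concentrations, 0.39 to 200 uM, in duplicate with 0.5% DMSO; fit both directions against DMSO.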

[6] = APR_HepG2_MitoMembPot_1hr: Apredica 1-hour HepG2 Assay for Mitochondrial Membrane Potential (AID 2282675); settings: imaging, actives raise or lower the signal
Procedure, shortened: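 Mitochondrial membrane potential read as MitoTracker Red CMXRos intensity by automated imaging of fixed HepG2 cells. Dye at 250 nM for 30 min pre-fixation; compounds 0.39 to 200 uM for 1 hour, duplicate wells, 0.5% DMSO.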

[7] = APR_HepG2_CellCycleArrest_24hr: Apredica 24-hour HepG2 Assay for Cell Cycle Arrest (AID 2282905); settings: imaging, actives raise or lower the signal;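 also: cell cycle arrest scored as ratio of 2N to 4N nuclear DNA content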
Procedure, shortened: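 Compounds (0.39 to 200 uM, final DMSO 0.5% v/v) are applied to HepG2 cells for 24 hours; cells are then fixed, permeabilized and nuclei labeled with Hoechst 33342. Automated imaging measures DNA content, and activity is fitted in both directions against DMSO.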

[8] = APR_HepG2_CellLoss_1hr: Apredica 1-hour HepG2 Assay for Cell Loss (AID 2282668); settings: high-content imaging;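 also: curves fitted both ways against DMSO so gain or loss of cells counts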
Procedure, shortened: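 Cell number comes from high-content imaging of Hoechst-labelled nuclei in fixed HepG2 cells. Cells were exposed for 1 h to ten concentrations from 0.39 to 200 uM in 0.5% DMSO. Gain or loss was fitted against DMSO controls.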

[9] = APR_HepG2_p53Act_1hr: Apredica 1-hour HepG2 Assay for p53 Activation (AID 2282671); settings: high-content imaging, actives raise or lower the signal
Procedure, shortened: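 After 1 h exposure (0.39–200 uM, 0.5% DMSO final, duplicates), fixed HepG2 cells were labelled with anti-p53 antibody plus Hoechst nuclear stain. Fluorescence quantified by automated 20x imaging; changes fitted in both directions against DMSO.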

[10] = APR_HepG2_MitoMass_1hr: Apredica 1-hour HepG2 Assay for Mitochondrial Mass (AID 2282674); settings: high-content imaging, actives raise or lower the signal
Procedure, shortened: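 Mitochondrial mass is taken from MitoTracker Red CMXRos (250 nM, 30 min, pre-fixation) fluorescence imaged at 20x in HepG2 cells. Exposure lasted 1 hr across ten concentrations, 0.39 to 200 uM, 0.5% DMSO; DMSO baseline, bidirectional fitting.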

Measured: AC50

C=C(C)[C@H]1Cc2c(ccc3c2O[C@@H]2COc4cc(OC)c(OC)cc4[C@@H]2C3=O)O1
inactive: [1] | [3] | [4] | [5] | [6]
active: [2] 4.74 µM | [7] 0.0391 µM

CN(C)NC(=O)CCC(=O)O
not listed: [2] | [5]
inactive: all other assays above

CCOP(=S)(OCC)Oc1ccc([N+](=O)[O-])cc1
not listed: [2] | [5] | [9]
inactive: all other assays above

CCOP(=O)(SC(C)CC)N1CCSC1=O (configuration not stated)
inactive: [8] | [2] | [3] | [4] | [10] | [7]

CCCOc1nn(C(=O)NS(=O)(=O)c2ccccc2C(=O)OC)c(=O)n1C
inactive: [3] | [4] | [10] | [7]

CCc1cccc(CC)c1N(COC)C(=O)CCl
active: [7] 60.9 µM
inactive: [2] | [3] | [4] | [5]

CCCSP(=O)(OCC)SCCC
inactive: [8] | [3] | [4] | [7]

O=C(O)c1cc(Oc2ccc(C(F)(F)F)cc2Cl)ccc1[N+](=O)[O-]
not listed: [1] | [2] | [9]
inactive: all other assays above

COP(=O)(NC(C)=O)SC (configuration not stated)
inactive: [2] | [3] | [4] | [7]

CC(C)[C@H](C(=O)O[C@H](C#N)c1cccc(Oc2ccccc2)c1)c1ccc(Cl)cc1
inactive: [8] | [2] | [3] | [4] | [6] | [7]

Cc1ccn2nc(S(=O)(=O)Nc3c(F)cccc3F)nc2n1
inactive: [8] | [3] | [4] | [10] | [7]

COP(=O)(OC)OC(Br)C(Cl)(Cl)Br (configuration not stated)
not listed: [1] | [8] | [9]
inactive: all other assays above

O=[N+]([O-])c1cc(C(F)(F)F)c(Cl)c([N+](=O)[O-])c1Nc1ncc(C(F)(F)F)cc1Cl
active: [5] 21.6 µM | [7] 1.37 µM
inactive: [3] | [4]

CCNc1nc(Cl)nc(NC(C)(C)C#N)n1
inactive: [3] | [4] | [7]

CCOP(=S)(Oc1cnc(C(C)(C)C)nc1)OC(C)C (configuration not stated)
inactive: [8] | [3] | [9] | [4] | [10]
active: [7] 152 µM

CCCCN(CC)c1c([N+](=O)[O-])cc(C(F)(F)F)cc1[N+](=O)[O-]
active: [7] 99.3 µM
inactive: [8] | [2] | [3] | [4]

CSC1=N[C@@](C)(c2ccccc2)C(=O)N1Nc1ccccc1
inactive: [2] | [3] | [9] | [4] | [5] | [7]

CNC(=O)ON=C(SC)C(=O)N(C)C
inactive: [3] | [4] | [5] | [10] | [7]

CNC(=O)ON=C(C)SC
inactive: [3] | [4] | [5] | [6] | [7]

CCOP(=S)(OCC)SCCSCC
inactive: [8] | [3] | [9] | [4] | [6] | [7]

Cc1cc(C2CC2)nc(Nc2ccccc2)n1
inactive: [2] | [3] | [4] | [5] | [7]

CSc1nc(NC(C)C)nc(NC(C)C)n1
inactive: [3] | [9] | [4] | [5] | [7]

CCOC(=O)CC(SP(=O)(OC)OC)C(=O)OCC (configuration not stated)
inactive: [2] | [3] | [4] | [10] | [6] | [7]

CCCCSP(=O)(SCCCC)SCCCC
inactive: [8] | [2] | [3] | [4] | [7]

CC(Oc1cccc(Cl)c1)C(=O)O (configuration not stated)
inactive: [3] | [4] | [10] | [7]

COP(=O)(OC)SCn1c(=O)oc2cc(Cl)cnc21
inactive: [3] | [4] | [10] | [6] | [7]

CSc1nnc(C(C)(C)C)c(=O)n1N
inactive: [3] | [4] | [5] | [7]

CN(C)[C@@H]1C(=O)C(C(N)=O)=C(O)[C@@]2(O)C(=O)C3=C(O)c4c(O)cccc4[C@@](C)(O)[C@H]3[C@H](O)[C@@H]12
inactive: [2] | [3] | [4] | [5] | [6] | [7]

CCOC(=O)COc1cc(-c2nn(C)c(OC(F)F)c2Cl)c(F)cc1Cl
inactive: [8] | [3] | [9] | [4] | [7]

CC1(C(=O)Nc2ccc(O)c(Cl)c2Cl)CCCCC1
not listed: [1] | [8]
inactive: all other assays above

CC1=NNC(=O)N(/N=C/c2cccnc2)C1
not listed: [1] | [8] | [10]
inactive: all other assays above

CCOP(=O)(OCC)Oc1cc(C)nc(C(C)C)n1
inactive: [3] | [4] | [10] | [6] | [7]

N#CSCSC#N
inactive: [3] | [4] | [10] | [6] | [7]

Cc1nn(-c2cc(NS(C)(=O)=O)c(Cl)cc2Cl)c(=O)n1C(F)F
inactive: [3] | [4] | [10] | [6] | [7]

CCC(=NOC/C=C/Cl)C1=C(O)CC(C2CCOCC2)CC1=O (configuration not stated)
inactive: [2] | [3] | [4] | [5] | [7]

C[Si](Cn1cncn1)(c1ccc(F)cc1)c1ccc(F)cc1
inactive: [8] | [2] | [3] | [4] | [5] | [7]

CCOP(=S)(OCC)Oc1ccc2c(C)c(Cl)c(=O)oc2c1
not listed: [1] | [2] | [6]
inactive: all other assays above

CCOP(=S)(OCC)Oc1cc(C)nc(C(C)C)n1
inactive: [3] | [4] | [7]

C[N+]1(C)CCCCC1
inactive: [8] | [3] | [9] | [4] | [10] | [7]
